Source: PubChem BioAssay (NCI)
This is part of a sample that, as a whole, favours compounds with a hit. Of some 83,000 tested, about 20% had one in any assay.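 For each line, cells grew in 96-well plates with the test compound present at a single concentration for 48 hours.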 Unmarked numbers belong to inactive results. The source made the active and inactive calls. How the source made its calls: active means growth percent below 10; inactive means the rest.

Assays:
Assay in all cases: NCI-60 one-dose screen, 48 h (100 = growth as untreated, 0 = no growth, -100 = all killed)
NCI-H460 lung = details: 10 µM unless noted
786-0 renal = details: 10 µM unless noted
COLO 205 colon = details: 10 µM
K-562 leukemia = details: 10 µM unless noted
MALME-3M melanoma = details: 10 µM unless noted
RXF 393 renal = details: 10 µM unless noted
SF-295 CNS = details: 10 µM unless noted
SK-MEL-5 melanoma = details: 10 µM unless noted
LOX IMVI melanoma = details: 10 µM unless noted
SK-MEL-2 melanoma = details: 10 µM unless noted
UO-31 renal = details: 10 µM unless noted
CAKI-1 renal = details: 10 µM unless noted
A498 renal = details: 10 µM unless noted
HL-60(TB) leukemia = details: 10 µM unless noted
MOLT-4 leukemia = details: 10 µM
OVCAR-4 ovarian = details: 10 µM unless noted
OVCAR-3 ovarian = details: 10 µM unless noted
SW-620 colon = details: 10 µM unless noted
A549/ATCC NSCLC = details: 10 µM unless noted
UACC-257 melanoma = details: 10 µM unless noted

Structure (SMILES) | growth (NCI-H460 lung) | growth (786-0 renal) | growth (COLO 205 colon) | growth (K-562 leukemia) | growth (MALME-3M melanoma) | growth (RXF 393 renal) | growth (SF-295 CNS) | growth (SK-MEL-5 melanoma) | growth (LOX IMVI melanoma) | growth (SK-MEL-2 melanoma) | growth (UO-31 renal) | growth (CAKI-1 renal) | growth (A498 renal) | growth (HL-60(TB) leukemia) | growth (MOLT-4 leukemia) | growth (OVCAR-4 ovarian) | growth (OVCAR-3 ovarian) | growth (SW-620 colon) | growth (A549/ATCC NSCLC) | growth (UACC-257 melanoma)
CC(=O)[O][Hg][c]1ccccc1 | -52.1% (active) | -96.4% (active) | -98.5% (active) | -21% (active) | -88% (active) | -92% (active) | 13.6% | -87.6% (active) | -88.2% (active) | -52.9% (active) | -94.2% (active) | -69.7% (active) | -46.6% (active) | -27.5% (active) | -10.9% (active) | -25.2% (active) | -93.3% (active) | -92.9% (active) | – | –
COc1ccc(C2=NN(c3ccccc3)C(c3sc(N(CCCl)CCCl)nc3Cl)C2)cc1 (centres undefined) | 99% | 103% | 92.1% | 64.1% | 99.3% | 110% | 93.2% | 83.7% | 89.8% | 91.3% | 78.6% | 69.4% | 122% | 99.8% | 67.5% | 91.9% | 93.3% | 92.5% | 85.6% | 89.7%
N#CC(C#N)=Cc1ccc2ccccc2c1 | – | 104% | 110% | 102% | – | 96.5% | 111% | 101% | 84% | 102% | – | 101% | – | 96.4% | 107% | 110% | 117% | – | 107% | 108%
CC(C)(C)[Si](C)(C)OC1[C@@H](O[Si](C)(C)C(C)(C)C)[C@@H](CNC(=O)NC(=O)CF)O[C@H]1n1cnc2c(NC(=O)Nc3ccccc3)ncnc21 (some centres undefined) | 4.01% (active) | 61.4% | 84.4% | 37.7% | 101% | 65.8% | 79.5% | – | 12.2% | – | 77.5% | 85.6% | 70.2% | 17.3% | -13.4% (active) | 63.8% | 19.8% | 33.8% | 26.2% | –
COc1ccccc1N1CCN(CCc2c[nH]c3cc4c(cc23)OCO4)CC1 | 51.6% | 79% | 74.7% | 76.3% | 92% | 75.8% | 41% | 74.8% | 60.4% | 57.6% | 33.2% | 75.5% | 108% | 64.8% | 84.7% | 99.2% | 91.2% | 88.6% | – | 56.7%
S=P(Nc1ccccc1)(Nc1ccccc1)c1ccccc1 | 103% | 94.6% | 146% | – | 142% | 98.5% | 102% | 92.1% | 89.1% | 105% | 87.7% | 71.4% | 70.6% | – | – | 104% | 103% | 103% | 91.8% | 102%
NC(=O)SCC(=O)Nc1ccc([As](=O)(O)O)cc1 | 101% | 82.8% | 75.6% | 75.5% | 122% | 95.7% | 111% | 102% | 68.8% | 73.3% | 93.8% | 109% | 113% | 56.9% | 86.1% | 99.8% | 103% | 73.9% | 85.9% | 74.1%
ClCCN(CCCl)C(c1ccccc1)c1ccc(Cl)cc1 (centres undefined) | – | 87.5% | 114% | 42.6% | – | 88.4% | 75.5% | 54.9% | 81.3% | – | 104% | 10.1% | – | 15.1% | -3.35% (active) | 96.9% | 91.9% | 51.6% | 88.9% | 90.9%
C/C1=C/C(=O)O[C@@H]2C[C@@H](CC[C@H](C)/C=C\C=C\CC1)O[C@@](OCCc1ccccc1)([C@@H]1CSC(=O)N1)C2 | 21.6% | 9.36% (active) | 5.64% (active) | 36.3% | -10.3% (active) | -77.1% (active) | 17.7% | -21.2% (active) | 4.46% (active) | 67.7% | -62.5% (active) | -74.3% (active) | -29.1% (active) | 90.6% | 61.4% | -4.5% (active) | -48.7% (active) | 59.3% | 15.4% | -3.39% (active)
OC1CCCCC1N1CCC(c2ccccc2)CC1 (centres undefined) | 109% | 93.1% | 107% | – | 103% | 124% | 98.5% | 106% | 99.4% | – | 82.5% | 96.5% | 89.4% | 86.2% | 79.9% | 109% | – | 99.3% | 106% | 109%
Cc1cccc(N=C2c3cc([N+](=O)[O-])ccc3-c3c2cc([N+](=O)[O-])cc3[N+](=O)[O-])c1 | 33.5% | 60% | 98.5% | 23.1% | – | 72.2% | 97.8% | 71% | 39.3% | 12.1% | – | 67.8% | 74.5% | 46.7% | 27.5% | 71.3% | – | -54.9% (active) | 72.1% | 90.8%
NCCc1cc(O)c(O)cc1O | 112% | 99.9% | 106% | 102% | – | 113% | 106% | 98.5% | 101% | 101% | – | 100% | 122% | 103% | 86.5% | 99.5% | 111% | 109% | 100% | 102%
CCN1CC2(CN(CC)C1=S)C(=O)NC(=O)NC2=O | 100% | 90.3% | 115% | 87.5% | 103% | 116% | 95.1% | 106% | 103% | 99% | 99.4% | 85.4% | 112% | 83.3% | 107% | 93.3% | 107% | 97.4% | 99.9% | 94.7%
CC1([N+](=O)[O-])COP(=O)(Nc2ccc(F)cc2)OC1 (centres undefined) | 106% | 102% | 107% | 103% | 110% | 100% | 106% | 98.2% | 84.2% | 98% | 73.9% | 107% | – | 90.4% | 83% | 113% | – | 102% | 98.5% | 101%
CC(CC(C#N)(c1ccccc1)c1ccccc1)N1CCOCC1 (centres undefined) | 112% | 112% | 101% | 83.5% | 120% | 112% | – | 102% | 102% | 101% | 74.6% | 92.9% | 88.8% | 86.4% | 82.3% | 108% | 105% | 106% | 95.6% | 106%
CC(=O)N(C)C1=Nc2ccc(Cl)cc2C(c2ccccc2)=[N+]([O-])C1 | 111% | 110% | 105% | 109% | 121% | 109% | 107% | 105% | 95.4% | 95.8% | 80.7% | 99.8% | 106% | 135% | 101% | 114% | 117% | 107% | 106% | 95.7%
Oc1ccc(Br)cc1CN1CCN(Cc2ccc(Cl)cc2)CC1 | 93.1% | 107% | 71.1% | -34.3% (active) | – | 76.7% | – | -3.7% (active) | 19.7% | 88.2% | 47.4% | 59.5% | 105% | 47.5% | 56.1% | 65.5% | 67.8% | 73.1% | 62.3% | 86.7%
